Test results: PubChem BioAssay (NCI)
Compounds without any hit were thinned out: in the full panel of roughly 83,000, 20% have a hit.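 Plates (96-well) were seeded with cells, treated with compound at one concentration, and incubated for 48 hours before percent growth was determined.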 A number with no mark means an inactive call. The source made the active and inactive calls. How the source made its calls: active means growth percent below 10; inactive means the rest.

What was measured:
Experiment in all cases: NCI-60 one-dose screen, 48 h (100 = growth as untreated, 0 = no growth, -100 = all killed)
Details in all cases: 10 µM unless noted
[1] = tested on: DU-145 prostate
[2] = tested on: K-562 leukemia
[3] = tested on: MALME-3M melanoma
[4] = tested on: MDA-MB-231 breast
[5] = tested on: RXF 393 renal
[6] = tested on: SF-268 CNS
[7] = tested on: SF-295 CNS
[8] = tested on: SF-539 CNS
[9] = tested on: UACC-257 melanoma
[10] = tested on: M14 melanoma
[11] = tested on: HCT-15 colon
[12] = tested on: HT29 colon
[13] = tested on: SNB-75 CNS
[14] = tested on: SNB-19 CNS
[15] = tested on: U251 CNS
[16] = tested on: PC-3 prostate
[17] = tested on: SK-MEL-5 melanoma
[18] = tested on: UACC-62 melanoma
[19] = tested on: LOX IMVI melanoma
[20] = tested on: SK-MEL-28 melanoma

Compound | growth [1] | growth [2] | growth [3] | growth [4] | growth [5] | growth [6] | growth [7] | growth [8] | growth [9] | growth [10] | growth [11] | growth [12] | growth [13] | growth [14] | growth [15] | growth [16] | growth [17] | growth [18] | growth [19] | growth [20]
Cc1c(CC(=O)Nc2ccccc2)nnn1-c1ccccc1 | 115% | 101% | 106% | 118% | 120% | 104% | 109% | 100% | 104% | 108% | 101% | 111% | 104% | 102% | 102% | 104% | 101% | 97.7% | 97.7% | 112%
C=C(C)Cn1c(SCC(=O)c2cccs2)nc2sc3c(c2c1=O)CCCC3 | 50.9% | 41% | 71.5% | 65.5% | 52.2% | 42.2% | 42.2% | 39.3% | 81.5% | 77.6% | 22.7% | 38.9% | 62.6% | 45.1% | 36.3% | 48.6% | 36.4% | 44.8% | 4.51% (active) | 55.3%
COc1ccc(/C=C/C(=O)c2ccc(-n3cc(CN4CCN(c5cc6c(cc5F)c(=O)c(C(=O)O)cn6C5CC5)CC4)nn3)cc2)cc1 | 83.2% | 42.6% | 66.2% | 67.2% | 64.2% | 56% | 94.9% | 50.8% | 78.7% | 59% | 80.6% | 29.6% | 58.3% | 67.7% | 41.4% | 56.3% | 69% | 53.9% | 27.9% | 79.7%
Cc1c2cnccc2c(C)c2c1c1cc(C(=O)O)ccc1n2C | 4.3% (active) | 9.3% (active) | -31.8% (active) | 3.08% (active) | -72.1% (active) | 0.973% (active) | -2.38% (active) | -24.5% (active) | -31.4% (active) | -0.906% (active) | 1.03% (active) | 7.11% (active) | -7.4% (active) | 2.23% (active) | 0.0209% (active) | 10.4% | -84.7% (active) | -55% (active) | -27.1% (active) | -27.4% (active)
CNC(=O)c1cc(Oc2cccc3nc(NC(=O)Nc4ccc(F)cc4F)ccc23)ccn1 | 30% | 42% | -21.2% (active) | 60.1% | 1.54% (active) | 48.1% | 55.6% | -18.9% (active) | 56.3% | 19.3% | 18.1% | 35.9% | -64.4% (active) | 54.8% | 14.9% | 38.5% | 22.7% | 52.5% | 19.8% | 30.8%
O=C1NCCS(=O)(=O)/C1=C\C=C\c1cccc(C(F)(F)F)c1 | 29.4% | 17.3% | 29.9% | 49.1% | 35.5% | 28.6% | 82.7% | 10.6% | 38.6% | 7.1% (active) | 10.2% | 16.8% | 71.2% | 49.6% | 36% | 37.5% | 34.5% | -15% (active) | -73.6% (active) | 28.7%
COc1ccc(C(=O)C2OC3=C(C(=O)CC(C)(C)C3)C2c2cccc(Oc3ccccc3)c2)cc1 (stereo not given) | 102% | 87.2% | 112% | 87.5% | 101% | 92.5% | 97.1% | 94.5% | 91% | 98.7% | 89.3% | 91.1% | 86.9% | 92.8% | 88.9% | 81.3% | 90.7% | 72.6% | 92.3% | 103%
COC(=O)[C@H](C)NC(=O)c1ccc(NC(=O)c2[nH]c(C)c(Cl)c2Cl)c(OCCN)c1 | 104% | 66.7% | 113% | 103% | 115% | 96.3% | 102% | 101% | 104% | 119% | 99.9% | 109% | 98.6% | 101% | 110% | 98.5% | 99.2% | 103% | 96.2% | 110%
CN1CCN(CCCNC(=O)c2c3c(n4ccccc24)C(=O)c2ncccc2C3=O)CC1 | 17.8% | -1.31% (active) | -91.2% (active) | 0.342% (active) | 21.1% | 9.37% (active) | 28.4% | -4.38% (active) | -55.8% (active) | -53.9% (active) | 4.07% (active) | 0.534% (active) | -4.64% (active) | -4.84% (active) | -15.7% (active) | -1.89% (active) | -96% (active) | -23.7% (active) | -31.7% (active) | 61.5%
O=S(=O)(Nc1ccc(Br)cc1)c1ccc(-c2cnc(C3CC3)o2)cc1 | 38.1% | 11.3% | 44.4% | 35.2% | 10.4% | 39.9% | 28.9% | 3.63% (active) | 66.1% | 18.1% | 20.8% | 13.9% | -6.53% (active) | 35.3% | 24.9% | 29.2% | 19.2% | 23.6% | 45.9% | 53.5%
NC(=N\N=C/c1ccc(Cl)cc1Cl)/C(N)=N\N=C/c1ccc(Cl)cc1Cl | 90.6% | 80.6% | 88.3% | 71.1% | 83.6% | 89.7% | 60% | 43.5% | 118% | 105% | 82.9% | 52.5% | 8.06% (active) | 69.8% | 36.2% | 89.2% | 108% | 94.9% | 74% | 110%
COC(=O)CCc1c(/C=C2\N=C(c3ccc[nH]3)C=C2OC)[nH]c(C)c1C(=O)OCc1ccccc1 | 29.9% | 6.23% (active) | -5.75% (active) | -12.6% (active) | -15.9% (active) | 21.4% | -30.4% (active) | -16.9% (active) | 9.69% (active) | -24.7% (active) | -1.22% (active) | 9.15% (active) | -17.6% (active) | 39.3% | 3.55% (active) | 6.14% (active) | -52.4% (active) | -29.2% (active) | -52.7% (active) | 16.8%
CC(=O)O[C@H]1C[C@@]2(C)[C@@H](C[C@@H](O)[C@H]3[C@@]4(C)CC[C@H](N5CCCC5)[C@@H](C)[C@@H]4CC[C@@]32C)/C1=C(\CCC=C(C)C)C(=O)O | 105% | 14.8% | 95.6% | 109% | 98.9% | 98.9% | 96.3% | 96.1% | 98.1% | 92.2% | 94.5% | 103% | 97.7% | 99.6% | 99.5% | 92.8% | 96.2% | 94.9% | 97% | 92.9%
Nc1cc(-c2ccc(Cl)cc2)nn1-c1nc(-c2ccc(Br)cc2)cs1 | 108% | 105% | 86.7% | 97.3% | 103% | 106% | 96.6% | 97.9% | 92.1% | 96.1% | 98.3% | 92% | 89.4% | 91.4% | 95.2% | 91.5% | 100% | 91.1% | 102% | 95.3%
COc1ccc(/C=C2/CCc3cc4ccc(OC)cc4[o+]c32)c(O)c1 | 76.7% | 39.1% | 16.9% | 36.7% | 71.4% | 82.2% | 106% | 109% | 87.4% | 26% | 4.44% (active) | 29.6% | 90.9% | 63.1% | 69.4% | 8.84% (active) | 67.8% | 47.5% | 7.79% (active) | 47.8%
CN1C(=O)N(C)C2C1NN=c1s/c(=C\c3ccccc3F)c(=O)n12 (stereo not given) | 15.9% | 9.52% (active) | 44.9% | 13.2% | -6.27% (active) | 65.5% | 14.6% | -23.8% (active) | 54.5% | 9.53% (active) | 13.3% | 2.25% (active) | -4.89% (active) | 24.1% | 14.5% | 27.4% | 16.7% | 21% | 20.6% | 47.1%
